Here are results for 39 sequences from paper doi:10.1101/2024.03.05.583629.

pT7_6His-AlfaTag-HOXD13, sequence (P35453 263-343): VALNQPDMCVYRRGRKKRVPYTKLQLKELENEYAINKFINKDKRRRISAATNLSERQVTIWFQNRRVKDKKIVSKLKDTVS

The assay addresses pT7_6His-AlfaTag-HOXD13 (human, UniProt P35453 263-343). Put plainly: PADIT-seq. The note with it: dsDNA, one strand shown.
As to “CTCGAGGATATCAAGATCTGGCCTCGGCACAATAAAAGGAACCTCTAGCTAGCCGACTCACTATAGGGATAATCGCCCTGAGCAAAGACC”, the binding signal was determined as 2.72 ± 0.0742 log2FC. For “CTCGAGGATATCAAGATCTGGCCTCGGCTTTTTAGGAGGAACCTCTAGCTAGCCGACTCACTATAGGGATAATCGCCCTGAGCAAAGACC”, the binding signal came out at 1.41 ± 0.0944 log2FC. The sequence “CTCGAGGATATCAAGATCTGGCCTCGGCATTTTACACGGAACCTCTAGCTAGCCGACTCACTATAGGGATAATCGCCCTGAGCAAAGACC” yielded a binding signal of 2.19 ± 0.0742 log2FC. As for “CTCGAGGATATCAAGATCTGGCCTCGGCGTTATAAAAGGAACCTCTAGCTAGCCGACTCACTATAGGGATAATCGCCCTGAGCAAAGACC”, the binding signal worked out at 2.4 ± 0.0697 log2FC. The result for “CTCGAGGATATCAAGATCTGGCCTCGGCTATTTAAAAGGAACCTCTAGCTAGCCGACTCACTATAGGGATAATCGCCCTGAGCAAAGACC” reads 2.42 ± 0.0909 log2FC; that for “CTCGAGGATATCAAGATCTGGCCTCGGCTTTTTATTGGGAACCTCTAGCTAGCCGACTCACTATAGGGATAATCGCCCTGAGCAAAGACC”, 3.26 ± 0.0862 log2FC; that for “CTCGAGGATATCAAGATCTGGCCTCGGCGTTTTAGATGGAACCTCTAGCTAGCCGACTCACTATAGGGATAATCGCCCTGAGCAAAGACC”, 0.145 ± 0.106 log2FC.

“CTCGAGGATATCAAGATCTGGCCTCGGCCTTTTACTAGGAACCTCTAGCTAGCCGACTCACTATAGGGATAATCGCCCTGAGCAAAGACC” returned a binding signal of 3.01 ± 0.0725 log2FC.

In turn, “CTCGAGGATATCAAGATCTGGCCTCGGCCTTTTAGGTGGAACCTCTAGCTAGCCGACTCACTATAGGGATAATCGCCCTGAGCAAAGACC” displayed a binding signal of 0.366 ± 0.0957 log2FC. “CTCGAGGATATCAAGATCTGGCCTCGGCGCGTGGCCGGGAACCTCTAGCTAGCCGACTCACTATAGGGATAATCGCCCTGAGCAAAGACC” displayed a binding signal of -1.04 ± 0.14 log2FC. In the case of “CTCGAGGATATCAAGATCTGGCCTCGGCATTTTAGACGGAACCTCTAGCTAGCCGACTCACTATAGGGATAATCGCCCTGAGCAAAGACC”, the binding signal is -0.141 ± 0.116 log2FC.

Sequence “CTCGAGGATATCAAGATCTGGCCTCGGCCTTTTAATTGGAACCTCTAGCTAGCCGACTCACTATAGGGATAATCGCCCTGAGCAAAGACC” yielded a binding signal of 2.53 ± 0.0779 log2FC. The result for “CTCGAGGATATCAAGATCTGGCCTCGGCATTGTAAAAGGAACCTCTAGCTAGCCGACTCACTATAGGGATAATCGCCCTGAGCAAAGACC” reads 2.55 ± 0.0888 log2FC; that for “CTCGAGGATATCAAGATCTGGCCTCGGCGCGTTTGCGGGAACCTCTAGCTAGCCGACTCACTATAGGGATAATCGCCCTGAGCAAAGACC”, -0.387 ± 0.156 log2FC; that for “CTCGAGGATATCAAGATCTGGCCTCGGCCGCCCATTTGGAACCTCTAGCTAGCCGACTCACTATAGGGATAATCGCCCTGAGCAAAGACC”, -0.832 ± 0.113 log2FC. The result for “CTCGAGGATATCAAGATCTGGCCTCGGCATTTTAGTTGGAACCTCTAGCTAGCCGACTCACTATAGGGATAATCGCCCTGAGCAAAGACC” reads 0.276 ± 0.112 log2FC; that for “CTCGAGGATATCAAGATCTGGCCTCGGCGCGTGGCGAGGAACCTCTAGCTAGCCGACTCACTATAGGGATAATCGCCCTGAGCAAAGACC”, -0.862 ± 0.192 log2FC; that for “CTCGAGGATATCAAGATCTGGCCTCGGCCGCCCATCTGGAACCTCTAGCTAGCCGACTCACTATAGGGATAATCGCCCTGAGCAAAGACC”, -0.946 ± 0.119 log2FC. The same measure for “CTCGAGGATATCAAGATCTGGCCTCGGCCTTTTACATGGAACCTCTAGCTAGCCGACTCACTATAGGGATAATCGCCCTGAGCAAAGACC”: 1.85 ± 0.0771 log2FC; for “CTCGAGGATATCAAGATCTGGCCTCGGCCGCTCGCGCGGAACCTCTAGCTAGCCGACTCACTATAGGGATAATCGCCCTGAGCAAAGACC”: -1.03 ± 0.134 log2FC. For the sequence “CTCGAGGATATCAAGATCTGGCCTCGGCCGCCCAAATGGAACCTCTAGCTAGCCGACTCACTATAGGGATAATCGCCCTGAGCAAAGACC”, the binding signal was -0.854 ± 0.128 log2FC. In the case of “CTCGAGGATATCAAGATCTGGCCTCGGCGATATAAAAGGAACCTCTAGCTAGCCGACTCACTATAGGGATAATCGCCCTGAGCAAAGACC”, the binding signal turned out to be 1.99 ± 0.0693 log2FC. Sequence “CTCGAGGATATCAAGATCTGGCCTCGGCATACTAAAAGGAACCTCTAGCTAGCCGACTCACTATAGGGATAATCGCCCTGAGCAAAGACC” registered a binding signal of 0.619 ± 0.0967 log2FC. “CTCGAGGATATCAAGATCTGGCCTCGGCGTTTTAGTCGGAACCTCTAGCTAGCCGACTCACTATAGGGATAATCGCCCTGAGCAAAGACC”: the binding signal was -0.506 ± 0.12 log2FC. Take “CTCGAGGATATCAAGATCTGGCCTCGGCGTTTTATTCGGAACCTCTAGCTAGCCGACTCACTATAGGGATAATCGCCCTGAGCAAAGACC”: the binding signal is 1.73 ± 0.0989 log2FC. “CTCGAGGATATCAAGATCTGGCCTCGGCGGAATAAAAGGAACCTCTAGCTAGCCGACTCACTATAGGGATAATCGCCCTGAGCAAAGACC” registered a binding signal of 0.87 ± 0.0838 log2FC.

With “CTCGAGGATATCAAGATCTGGCCTCGGCGTGGTAAAAGGAACCTCTAGCTAGCCGACTCACTATAGGGATAATCGCCCTGAGCAAAGACC”, the binding signal stood at 1.02 ± 0.077 log2FC. Sequence “CTCGAGGATATCAAGATCTGGCCTCGGCGCACTAAAAGGAACCTCTAGCTAGCCGACTCACTATAGGGATAATCGCCCTGAGCAAAGACC” displayed a binding signal of 0.431 ± 0.0748 log2FC.

Take “CTCGAGGATATCAAGATCTGGCCTCGGCTTTTTAAGGGGAACCTCTAGCTAGCCGACTCACTATAGGGATAATCGCCCTGAGCAAAGACC”: the binding signal stood at 1.83 ± 0.0924 log2FC. The same measure for “CTCGAGGATATCAAGATCTGGCCTCGGCGCTCTAAAAGGAACCTCTAGCTAGCCGACTCACTATAGGGATAATCGCCCTGAGCAAAGACC”: 0.0795 ± 0.0859 log2FC. The same measure for “CTCGAGGATATCAAGATCTGGCCTCGGCTTTTTACGCGGAACCTCTAGCTAGCCGACTCACTATAGGGATAATCGCCCTGAGCAAAGACC”: 2.08 ± 0.0867 log2FC; for “CTCGAGGATATCAAGATCTGGCCTCGGCCTTCTAAAAGGAACCTCTAGCTAGCCGACTCACTATAGGGATAATCGCCCTGAGCAAAGACC”: 0.087 ± 0.127 log2FC; for “CTCGAGGATATCAAGATCTGGCCTCGGCGGCATAAAAGGAACCTCTAGCTAGCCGACTCACTATAGGGATAATCGCCCTGAGCAAAGACC”: 0.675 ± 0.0684 log2FC. “CTCGAGGATATCAAGATCTGGCCTCGGCATGTTAAAAGGAACCTCTAGCTAGCCGACTCACTATAGGGATAATCGCCCTGAGCAAAGACC” yielded a binding signal of 1.48 ± 0.0814 log2FC.

Sequence “CTCGAGGATATCAAGATCTGGCCTCGGCCGCCCAATAGGAACCTCTAGCTAGCCGACTCACTATAGGGATAATCGCCCTGAGCAAAGACC” gave a binding signal of -0.536 ± 0.118 log2FC. Take “CTCGAGGATATCAAGATCTGGCCTCGGCGTAATAAAAGGAACCTCTAGCTAGCCGACTCACTATAGGGATAATCGCCCTGAGCAAAGACC”: the binding signal amounted to 2.86 ± 0.0699 log2FC. “CTCGAGGATATCAAGATCTGGCCTCGGCGATGTAAAAGGAACCTCTAGCTAGCCGACTCACTATAGGGATAATCGCCCTGAGCAAAGACC” yielded a binding signal of 0.79 ± 0.0749 log2FC. Sequence “CTCGAGGATATCAAGATCTGGCCTCGGCGATCTAAAAGGAACCTCTAGCTAGCCGACTCACTATAGGGATAATCGCCCTGAGCAAAGACC” returned a binding signal of -0.592 ± 0.0883 log2FC. Sequence “CTCGAGGATATCAAGATCTGGCCTCGGCCGTCTAAAAGGAACCTCTAGCTAGCCGACTCACTATAGGGATAATCGCCCTGAGCAAAGACC” had a binding signal of -0.577 ± 0.117 log2FC.
